Measured values reported in the supplement of paper PMC9433436.
± gives the standard deviation of the averaged measurements. In all, about 4,100 sequences were measured (“relative kcat/Km (krel) vs genomic leader AAAGAU”: median about 1.7, highest 2% from about 6.5 on). For the sample, the highest values were picked, then their nearest neighbours and some sequences at random.

Biological target: T1, E. coli RNase P holoenzyme (M1 P RNA + rnpA protein) (UniProt P0A7Y8)
T1 sequence: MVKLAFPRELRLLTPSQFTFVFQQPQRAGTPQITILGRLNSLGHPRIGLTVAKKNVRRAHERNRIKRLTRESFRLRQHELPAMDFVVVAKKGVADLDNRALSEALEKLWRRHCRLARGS
Experiment: relative kcat/Km (krel) vs genomic leader AAAGAU (relative (reference leader = 1)); higher = faster RNase P cleavage
Experimental: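 HTS-Kin: a pool of ptRNA-Met (21C construct) with all 4096 combinations of 5' leader nucleotides N(-6) to N(-1) was processed in vitro by E. coli RNase P (P RNA + rnpA/C5 protein) under multiple-turnover conditions at 37 C, pH 8, 17.5 mM MgCl2. Residual substrate was Illumina-sequenced at several fractions reacted, and relative kcat/Km (krel) was computed by internal competition kinetics, calibrated to the genomic leader (AAAGAU = 1). The listed hexamer is the varied N(-6)..N(-1) leader (DNA letters), and it sits between a fixed 5' stem-loop flank (GCAUGCACGAAAGUGCGUGCUAUGAA) and the mature tRNA-Met starting GGCUACGUAGCUCAGUUGG. Two technical replicates are averaged.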

[1] = fraction of substrate reacted: ~13-16% (15.68% repeat 1, 13.17% repeat 2)
[2] = fraction of substrate reacted: ~26-29% (28.66% repeat 1, 26.4% repeat 2)
[3] = fraction of substrate reacted: ~9-10% (9.79% repeat 1, 9.1% repeat 2)

Sequence	relative kcat/Km [1]	relative kcat/Km [2]	relative kcat/Km [3]
TAAGGC	–	2.44 ± 2.2	1.46 ± 0.72
CTGGCG	–	0.461 ± 0.2	0.881 ± 0.58
CCCGAA	4.35 ± 1.8	6.76 ± 2.5	2.83 ± 1.5
GCGGCA	0.64 ± 0.26	–	–
ACCTAG	2.93 ± 0.56	4.27 ± 0.99	2.77 ± 2.8
ACTTTG	–	1.31 ± 0.45	–
CCGTAT	4.32 ± 0.66	5.94 ± 2.6	3.19 ± 0.25
GTCTTC	5.61 ± 1.7	8.18 ± 3.4	4.4 ± 1.6
CTCTTA	4.69 ± 1.5	6.21 ± 2.8	2.98 ± 0.098
CCTACG	–	1.4 ± 0.03	–
TGTATG	–	1.93 ± 0.25	–
AACGAC	4.57 ± 1.6	5.98 ± 2.1	3.67 ± 0.53
TACGAT	2.79 ± 0.68	3.63 ± 1.5	2.93 ± 1.5
CGCGGA	1.39 ± 0.29	1.41 ± 0.58	1.5 ± 1.2
GTATGG	0.253 ± 0.21	1.01 ± 0.7	–
GTTCAC	4.82 ± 0.92	6.76 ± 2.6	3.88 ± 0.89
ACAGAT	1.48 ± 0.42	1.88 ± 0.26	0.729 ± 0.034
CTGCCA	0.692 ± 0.67	1.19 ± 0.3	1.58 ± 1
ATTACC	1.65 ± 0.26	2.21 ± 0.71	1.64 ± 0.48
CTCGGA	–	0.671 ± 0.41	–
TTCAGT	2.35 ± 1.7	3.37 ± 2.9	–
ACAGCG	–	1.17 ± 0.16	–
GGTCTT	1.32 ± 0.41	1.72 ± 0.37	–
CCTTAC	4.83 ± 0.16	5.67 ± 1.9	3.84 ± 2.1
TACAAC	5.24 ± 0.76	7.11 ± 3	3.75 ± 1.9
TAACCG	–	0.9 ± 0.51	–
TCAGCC	2.37 ± 0.56	3.15 ± 0.59	2.48 ± 0.96

Sequence	relative kcat/Km [1]	relative kcat/Km [2]	relative kcat/Km [3]
CACCAC	3.81 ± 1.5	5.55 ± 2.2	3.5 ± 0.91
TCTAAG	1.47 ± 0.52	2.47 ± 0.27	2.04 ± 1.6
GGAGAG	–	1.19 ± 0.14	–
TCCAGG	–	2.14 ± 0.84	–
ACAACT	–	1.07 ± 0.15	–
CCACTT	0.873 ± 0.61	1.91 ± 0.31	1.71 ± 0.26
ACCGCC	2.93 ± 0.072	4.69 ± 1	2.87 ± 1.1
TTCTTC	5.94 ± 0.85	7.95 ± 3.2	4.65 ± 1.6
GATCGA	2.79 ± 1.2	4.26 ± 1.2	2.37 ± 0.82
GACGAG	1.49 ± 0.19	3.3 ± 0.29	–
GTGAAC	2.27 ± 0.31	2.83 ± 0.88	1.89 ± 0.25
CTACTT	2.2 ± 0.49	2.49 ± 0.63	2.09 ± 0.14
TTTATT	3.08 ± 0.42	4.5 ± 2.1	2.77 ± 0.82
GTCAAC	5.05 ± 1.3	7.94 ± 3.1	4.47 ± 1.7
TTCAAA	6.52 ± 1.5	9.38 ± 3.5	4.87 ± 2.9
GACTTA	4.15 ± 0.96	5.78 ± 2.2	3.03 ± 0.62
ATCAGT	1.79 ± 1.8	2.19 ± 2.2	–
ACAGTG	–	0.981 ± 0.72	–
CACTAG	3.2 ± 0.63	5.04 ± 0.72	2.94 ± 2.4
ACATAT	4.26 ± 0.58	6.5 ± 3.1	2.86 ± 0.79
ATTTAA	4.39 ± 0.62	5.24 ± 1.9	3.55 ± 1.8
TAGTAC	5.28 ± 0.82	7.85 ± 3.4	4.35 ± 1.3
CTAATT	1.92 ± 0.32	2.36 ± 0.52	2.55 ± 1
GTCTGC	4.94 ± 1.2	7.11 ± 3.3	3.58 ± 1.3
TTCTAA	7.17 ± 1.2	10.6 ± 4.1	5.69 ± 2.2
CACAGC	4.31 ± 1.1	5.98 ± 2.7	3.88 ± 1.2
CTCCAG	2.34 ± 0.026	4.6 ± 1.3	2.81 ± 1.9

Sequence	relative kcat/Km [1]	relative kcat/Km [2]	relative kcat/Km [3]
CACCTG	–	0.873 ± 0.43	–
CGTCCT	2.06 ± 0.17	3 ± 1.2	2.14 ± 0.34
TTTAAT	3.87 ± 0.24	5.8 ± 2.3	3.19 ± 1.8
AACGCG	0.857 ± 0.52	1.47 ± 0.078	1.32 ± 0.5
TTTTGT	–	2.01 ± 1.6	–
ATAAGA	2.23 ± 0.39	3.63 ± 1.3	1.69 ± 0.23
TGCTAA	2.88 ± 0.23	3.74 ± 1.1	2.19 ± 0.95
ATATAG	1.77 ± 0.48	3.88 ± 1.4	2.16 ± 1.9
TTCGAT	2.71 ± 1.2	4.44 ± 2	1.69 ± 0.22
CCCGAT	2.76 ± 1.2	3.21 ± 0.9	2.59 ± 0.49
CCCTAG	2.55 ± 0.57	4.45 ± 1.2	3.11 ± 1.7
CTTCAT	4.78 ± 0.63	6.67 ± 2.6	4.07 ± 1.5
TGAGGA	–	1.42 ± 0.78	0.562 ± 0.032
CCCTAC	5.08 ± 2.3	7.32 ± 3.6	4.32 ± 1.6
TGAATC	1.84 ± 0.4	2.53 ± 0.78	1.86 ± 0.16
AGCCAT	3.08 ± 0.86	4.77 ± 2	3.54 ± 1.2
GCGGAG	–	0.583 ± 0.36	–
ACCGTA	2.54 ± 0.21	4.07 ± 1.4	2.19 ± 0.39
GTCCTA	3.47 ± 0.34	4.9 ± 1.2	3.11 ± 1.4
CCATCT	1.53 ± 1.1	2.64 ± 0.42	2.12 ± 1.5
TTGCGA	1.53 ± 0.44	1.91 ± 0.14	1.1 ± 0.36
TTATAG	2.63 ± 0.53	4.22 ± 1.9	2.25 ± 1.6
ATCCGA	4.95 ± 0.73	7.19 ± 2.7	4.57 ± 1.7
CACGAG	2.47 ± 1.2	3.69 ± 1.2	1.8 ± 0.22
GTCGCG	1.77 ± 0.36	3.47 ± 0.87	2.3 ± 2.2
GGCGCG	0.4496 ± 0.0012	1.37 ± 0.14	–
CCTTAT	4.47 ± 0.36	6.48 ± 2.4	3.19 ± 0.95

Sequence	relative kcat/Km [1]	relative kcat/Km [2]	relative kcat/Km [3]
TTCTAG	4.58 ± 0.56	7.01 ± 3.1	4.08 ± 2.6
ACCAAA	3.55 ± 0.63	4.37 ± 0.92	2.83 ± 2.3
CTCATG	1.28 ± 0.22	3.1 ± 0.052	–
TTAAGA	2.89 ± 0.47	3.88 ± 1.5	1.95 ± 0.61
TTGTCG	–	1.07 ± 0.3	–
CCCTTC	3.36 ± 0.74	4.51 ± 1.3	3.11 ± 1.4
GTCAAG	2.63 ± 0.65	5.35 ± 2.1	1.75 ± 0.96
TCCTCC	4.58 ± 1.2	6.57 ± 2.7	3.65 ± 1.8
TTATAT	5.95 ± 0.72	8.54 ± 4	4.62 ± 2
CACGCA	3.31 ± 1.5	4.91 ± 1.6	2.14 ± 0.48
AGCACG	–	1.13 ± 0.11	–
GGCCTC	0.933 ± 0.5	1.94 ± 0.76	1.28 ± 0.39
CCTACA	1.82 ± 0.36	1.9 ± 0.68	2.23 ± 1.1
GCCGTA	2.93 ± 0.69	3.66 ± 1.4	2.27 ± 0.21
ACGCAA	1.95 ± 0.18	2.25 ± 0.13	1.95 ± 1.4
TCCATC	3.95 ± 0.47	6.33 ± 2.3	3.7 ± 1.8
CTCTCT	4.84 ± 1.6	7.22 ± 3	4.48 ± 1
TCCTTA	4.61 ± 0.54	6.32 ± 2.4	3.84 ± 1.5
CACGAA	6 ± 1.6	7.87 ± 2.6	4.26 ± 1.8
GGGGAT	–	1.93 ± 1.9	–
CGTCAC	5.37 ± 0.7	6.77 ± 2	4.5 ± 2.1
AAAAGC	–	0.981 ± 0.48	–
CCCCGA	4.05 ± 0.29	4.96 ± 1.9	3.63 ± 1.8
CTTTAA	3.8 ± 0.23	5.72 ± 2	3.07 ± 1.6
